Source: PubChem BioAssay AID1159580 (chemical genetic matrix, 2015)
Values joined by “and” are separate entries in the source; they are usually repeats but may differ in a detail not shown here. Equal entries are not always repeated. In all, about 5,500 compounds went through this assay and about 2,000 (36%) were called active. About 18% were inconclusive and are not listed. Cut-off read from the data, not from the text of the source: active = normalized growth mostly below about 0.91 (no sharp cut-off); inconclusive = no clear call, values can overlap the other calls; inactive = mostly above about 0.92. Some of the results follow.

Test: chemical genetic growth profiling, strain panel (AID 1159580);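 note: tested at 20 µM; growth read once vehicle control cultures reached saturation at 30 °C; 1 = growth at the plate median or of vehicle wells; lower values mean less growth of the strain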
Settings: S. cerevisiae deletion strains, growth OD

Measured: normalized growth

S=C=NCc1ccccc1
active: locus YAL013W, strain DEP1, stronger effect = lower value 0.0579 | locus YAL021C, strain ccr4, stronger effect = lower value 0.661 | locus YAL026C, strain drs2, stronger effect = lower value 0.0761 | locus YAL030W, strain snc1, stronger effect = lower value 0.0648 | locus YBL061C, strain skt5, stronger effect = lower value 0.079 | locus YBR009C, strain hhf1, stronger effect = lower value 0.0753 | locus YBR021W, strain FUR4, stronger effect = lower value 0.17 | locus YBR023C, strain chs3, stronger effect = lower value 0.0813 | locus YBR171W, strain sec66, stronger effect = lower value 0.117 | locus YBR229C, strain ROT2, stronger effect = lower value 0.0461 | locus YBR231C, strain swc5, stronger effect = lower value 0.0718 | locus YBR279W, strain paf1, stronger effect = lower value 0.0918 | locus YCL011C, strain gbp2, stronger effect = lower value 0.0749 | locus YCL016C, strain dcc1, stronger effect = lower value 0.0958 | locus YCL029C, strain bik1, stronger effect = lower value 0.0592 | locus YCL061C, strain MRC1, stronger effect = lower value 0.0833 | locus YCL069W, strain vba3, stronger effect = lower value 0.0787 | locus YCR088W, strain abp1, stronger effect = lower value 0.069 | locus YDL005C, strain med2, stronger effect = lower value 0.583 | locus YDL035C, strain GPR1, stronger effect = lower value 0.0548 | locus YDL040C, strain nat1, stronger effect = lower value 0.139 | locus YDL074C, strain BRE1, stronger effect = lower value 0.0981 | locus YDL101C, strain DUN1, stronger effect = lower value 0.0649 | locus YDL134C, strain PPH21, stronger effect = lower value 0.0517 | locus YDL185W, strain tfp1, stronger effect = lower value 0.0574 | locus YDL192W, strain arf1, stronger effect = lower value 0.0627 | locus YDR001C, strain nth1, stronger effect = lower value 0.07 | locus YDR069C, strain doa4, stronger effect = lower value 0.143 | locus YDR101C, strain arx1, stronger effect = lower value 0.0574 | locus YDR137W, strain rgp1, stronger effect = lower value 0.616 | locus YDR150W, strain NUM1, stronger effect = lower value 0.0586 | locus YDR159W, strain sac3, stronger effect = lower value 0.275 | locus YDR162C, strain NBP2, stronger effect = lower value 0.0541 | locus YDR195W, strain ref2 0.187 | locus YDR297W, strain sur2, stronger effect = lower value 0.068 | locus YDR318W, strain mcm21, stronger effect = lower value 0.0636 | locus YDR334W, strain swr1, stronger effect = lower value 0.0851 | locus YDR335W, strain msn5, stronger effect = lower value 0.0739 | locus YDR388W, stronger effect = lower value 0.061 | locus YDR392W, strain spt3, stronger effect = lower value 0.112 | locus YDR502C, strain sam2, stronger effect = lower value 0.0605 | locus YEL003W, strain gim4, stronger effect = lower value 0.0605 | locus YEL037C, strain rad23, stronger effect = lower value 0.178 | locus YEL061C, strain CIN8 (second series), stronger effect = lower value 0.0786 | locus YEL061C, strain CIN8, stronger effect = lower value 0.05 | locus YER015W, strain faa2, stronger effect = lower value 0.0762 | locus YER016W, strain bim1, stronger effect = lower value 0.081 | locus YER110C, stronger effect = lower value 0.0778 | locus YER111C, strain swi4, stronger effect = lower value 0.0829 | locus YER155C, strain BEM2 (second series), stronger effect = lower value 0.0957 | locus YER155C, strain BEM2, stronger effect = lower value 0.0627 | locus YER167W, strain BCK2, stronger effect = lower value 0.0526 | locus YFR010W, strain ubp6, stronger effect = lower value 0.136 | locus YGL078C, strain dbp3, stronger effect = lower value 0.0565 | locus YGL086W, strain mad1, stronger effect = lower value 0.0589 | locus YGL167C, strain pmr1, stronger effect = lower value 0.393 | locus YGL173C, strain kem1, stronger effect = lower value 0.214 | locus YGL227W, strain vid30, stronger effect = lower value 0.072 | locus YGL240W, strain doc1, stronger effect = lower value 0.203 | locus YGL248W, strain PDE1, stronger effect = lower value 0.0468 | locus YGL253W, strain hxk2, stronger effect = lower value 0.0793 | locus YGR078C, strain PAC10, stronger effect = lower value 0.0557 | locus YGR135W, strain pre9, stronger effect = lower value 0.066 | locus YGR229C, strain SMI1, stronger effect = lower value 0.0658 | locus YGR252W, strain gcn5, stronger effect = lower value 0.176 | locus YHR013C, strain ard1, stronger effect = lower value 0.175 | locus YHR027C, strain rpn1, stronger effect = lower value 0.103 | locus YHR030C, strain SLT2, stronger effect = lower value 0.0491 and 0.174 | locus YHR079C, strain IRE1 (second series), stronger effect = lower value 0.0547 | locus YHR079C, strain IRE1, stronger effect = lower value 0.181 | locus YHR094C, strain hxt1, stronger effect = lower value 0.0577 | locus YHR129C, strain ARP1, stronger effect = lower value 0.0553 | locus YHR142W, strain chs7, stronger effect = lower value 0.0817 | locus YHR200W, strain rpn10, stronger effect = lower value 0.0598 | locus YIL066C, strain RNR3, stronger effect = lower value 0.0519 | locus YIL073C, strain SPO22, stronger effect = lower value 0.132 | locus YIL125W, strain kgd1, stronger effect = lower value 0.0561 | locus YIR030C, strain dcg1, stronger effect = lower value 0.0588 | locus YJL092W, strain hpr5, stronger effect = lower value 0.08 | locus YJL095W, strain BCK1 (second series), stronger effect = lower value 0.0601 | locus YJL095W, strain BCK1, stronger effect = lower value 0.0573 and 0.268 | locus YJL115W, strain asf1, stronger effect = lower value 0.123 | locus YJL129C, strain trk1, stronger effect = lower value 0.257 | locus YJL134W, strain LCB3, stronger effect = lower value 0.0484 | locus YJL154C, strain vps35, stronger effect = lower value 0.165 | locus YJL164C, strain tpk1, stronger effect = lower value 0.0744 | locus YJL166W, strain qcr8, stronger effect = lower value 0.0848 | locus YJL168C, strain set2, stronger effect = lower value 0.0599 | locus YJL187C, strain SWE1 (second series), stronger effect = lower value 0.0487 | locus YJL187C, strain SWE1, stronger effect = lower value 0.0904 | locus YJR043C, strain POL32, stronger effect = lower value 0.0693 | locus YJR066W, strain TOR1, stronger effect = lower value 0.735
